Sampled rows, rich in hits. Any-hit rate of the full collection: about 19%.
Shiga toxin inh – blocks Shiga toxin action in Vero cells; 290,000 tested, 9.2% active; AID 2315; inhibition, % at 38.7 µM; Vero cells, Shiga toxin protein synthesis inhibition reporter; in the data active = inhibition mostly above about 28%, no sharp cut-off; inactive = mostly below about 43%
Pf growth 48h – P. falciparum growth inhibition at 48 hours (one generation). Potency, µM (top dose mostly 28.7 µM), actives largely listed as inhibitors. 310,000 tested, 5.9% active. P. falciparum luciferase growth in erythrocytes, 48 h
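Compounds are pin-transferred into medium, infected erythrocytes (2% hematocrit, 0.1% parasitemia final) are added, and plates sit one parasite generation at 37 C in 5% CO2. Detection reagent is then added and luminescence measured.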
Marburg entry inh – inhibitors of Marburg virus binding or cell entry; Marburg virus pseudotyped entry inhibition, cell reporter; Potency, µM (series often up to 37.8 µM), hits mostly inhibitors; 300,000 tested, 1.8% active; AID 540276; calls by dose curve; tested in HEK293 cells
LASV entry inh – Lassa virus entry inhibition; Potency, µM (titrated, usually from 37.9 µM), usual class: inhibitors; AID 540256; 300,000 tested, 1.2% active; Lassa virus pseudotype entry inhibition, cell reporter; calls by dose curve; tested in HEK293 cells; also: nearly all actives have a fitted effect of over 50% in size
Pf growth 96h – P. falciparum growth inhibition at 96 hours; P. falciparum luciferase reporter growth, 96 h; 320,000 tested, 6.9% active; Potency, µM (highest dose often 28.7 µM), usual class: inhibitors; AID 504834
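Infected RBCs, 2% Hct / 0.05% parasitemia final; luciferase-reporter P. falciparum; cpd 96 h, 37 C, 5% CO2; luciferase detection reagent; luminescence.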
CHX counter – affects cycloheximide protein synthesis inhibition readout, counter-screen. cell reporter, cycloheximide protein synthesis inhibition counterscreen. max response, %. 300,000 tested, 12% active. AID 2314; in the data active = max response mostly above about 13%, no sharp cut-off; inactive = mostly below about 14%; also: read at 38.3 µM for the half of the compounds with a filed dose
A number is an active result; i = inactive; ? = inconclusive; nt = no result given; [ ] = dose if it differs, or a comment. Unless noted, calls follow the shape of the dose curve; as a rule, active = well fitted inhibition curve with a large enough effect; inconclusive = small, poorly fitted or top-dose-only effect, or another doubt; inactive = no such curve, though single readings can be large or run the other way.

SMILES	Shiga toxin inh	Pf growth 48h	Marburg entry inh	LASV entry inh	Pf growth 96h	CHX counter
CCc1cc2ccc(C)cc2nc1SCC(=O)Nc1cc(OC)c(OC)cc1C(=O)O	i	i	i	i	?	i
O=C(NC1CC1)C1=C[C@H](c2ccc(C(F)(F)F)cc2)C[C@H](OCc2ccc(CO)cc2)O1	28	?	nt	nt	?	24
CC1(CC(=O)N/N=C/c2ccc(-c3ccc(C(=O)O)cc3)o2)OCCO1	i	i	i	i	i	i
N#Cc1c(SCC(=O)Nc2cccc(C(F)(F)F)c2)sc2c(O)cc(=O)[nH]c12	i	i	i	i	i	i
CCCN(CCC)c1nc(Cl)nc(NCCN2CCOCC2)n1	i	i	nt	nt	i	i
CCN(/C=N/c1sc2c(c1C#N)CCCCC2)CC	67	i	?	i	i	52
COc1ccc(NC(=O)C2CCCN(S(=O)(=O)c3ccc(Cl)cc3)C2)cc1OC (stereo unspecified)	i	?	nt	nt	?	i
N/C(=N\OC(=O)c1ccccc1Cl)c1ccccc1	70	i	?	?	i	35
C=CCc1c(C)nc(-c2ccccc2)nc1N/N=C/c1ccccc1	i	i	nt	nt	?	i
Cc1cccc(NC(=O)CC23CC4CC(C2)CC(n2nnc(C)n2)(C4)C3)c1	i	?	?	i	13µM	i
O=C(NCC1CCCO1)c1cc([N+](=O)[O-])ccc1N1CCC(Cc2ccccc2)CC1 (stereo unspecified)	nt	11.7µM	nt	nt	?	nt
O=[N+]([O-])c1ccc(COc2cccc(CNc3ccc(Br)cc3)c2)cc1	i	i	i	i	?	i
CC1=C(C(=O)Nc2cc(C)ccc2C)C2(CCCCCC2)OC1=O	nt	nt	nt	i	nt	nt
CC(C)Oc1ccc(OCCNC2CCCC2)cc1	73.7	i	i	i	nt	i
CC1CCN(CC[C@H]2CCCN2S(=O)(=O)c2cccc(O)c2)CC1	nt	i	?	i	i	nt
O=C(NCc1n[nH]c(=S)n1-c1ccc(Cl)c(Cl)c1)c1cccs1	i	?	i	i	?	i
Cc1ccc(NC(=O)NCCOCCn2c(=O)oc3ccccc32)cc1F	nt	nt	i	i	nt	nt
COC(=O)c1ccc(Cl)c(NC(=O)CN2CCN(Cc3ccccc3)CC2)c1	i	i	i	i	nt	i
COC(=O)C[C@](O)(CCCC(C)(C)O)C(=O)O[C@@H]1C(OC)=C[C@]23CCCN2CCc2cc4c(cc2[C@H]13)OCO4	nt	0.0095µM	nt	nt	0.0067µM	nt
COc1ccccc1CNC(=O)Cn1ncn2c(cc3sccc32)c1=O	nt	nt	i	nt	nt	nt
COc1cc(CC(=O)Nc2ccc3c(c2)CCC3)cc(OC)c1OC	i	?	?	i	i	i
CC(=O)n1cc(/C=N/NC(=O)c2cccc(O)c2)c2ccccc21	59	nt	i	i	?	36
Cc1ccc(N2C(=O)/C(=C/c3ccco3)SC2=S)cc1	i	i	i	i	i	16
Cc1ccc(NC(=O)CSc2nn(-c3ccc(Cl)cc3)c(=S)s2)cc1S(=O)(=O)N(C)C	i	?	?	11µM	?	i
Cc1ccc(-n2cc3c(=O)n(C)c(=O)n(C)c3c2)cc1C	i	i	i	i	i[5.75 µM]	21.3
SMILES	Shiga toxin inh	Pf growth 48h	Marburg entry inh	LASV entry inh	Pf growth 96h	CHX counter
O=C1CC(c2ccccc2)Sc2nc(-c3ccc(F)cc3)nn21 (stereo unspecified)	nt	nt	i	i	nt	nt
COc1ccc(C)cc1NC(=O)CCCN1C(=O)C2CC=CCC2C1=O (stereo unspecified)	i	i	i	i	i	i
O=C(NCCOc1ccccc1)c1cc2ccccc2o1	117	i	?	?	nt	45
CC(C)Cc1ccc(C(=O)NCCOc2ccccc2)o1	80	i	i	2.8µM	i	29
O=c1oc(-c2ccccc2)nc2sc3c(c12)CCCC3	123.8	nt	?	?	i	40.9
O=C(O)CC1(CC(=O)NCc2cc(F)cc3c2OCOC3)CCCCC1	i	i	i	i	?	i
Cc1cc(C)nc(Nc2ccc(O)cc2)n1	i	nt	i	i	i	24.1
N#Cc1c2n(c(=S)n(-c3ccc(OC(F)F)cc3)c1=O)CCCCC2	i	i	nt	nt	?	i
Cc1cc([N+](=O)[O-])ccc1NCc1ccc2c(c1)OCCO2	i	?	i	i	?	i
CCN(Cc1ccccc1)Cc1nc(CCc2ccccc2)no1	i	i	nt	nt	i	i
OC(CNc1ncnc2sccc12)c1ccccc1 (stereo unspecified)	84.0	i	?	?	i	25.4
Cc1ccc(-c2cc(-c3coc4ccc(Cl)cc4c3=O)c3c(n2)-c2ccccc2OC3)cc1	nt	nt	i	?	nt	nt
COc1ccc(OC)c(Cc2nnc(CCC(=O)NC3C4CC5CC(C4)CC3C5)o2)c1 (stereo unspecified)	i	10µM	i	i	i	i
